In the library only some 11% were active in any assay of this set; here they are far more common.
HP1b binding inh: blocks HP1-beta chromodomain binding to methylated histone tails. P83916. AlphaScreen HP1-beta / biotin-H3K9me3 peptide binding. Potency, µM (series often up to 114 µM), for inactives: at the highest dose activity change, negative = inhibition, usual class: inhibitors. 390,000 compounds, 0.56% hits. AID 540317; note: nearly all actives have a fitted effect of over 70% in size
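AlphaScreen: HP1-beta (50 nM) preformed 30 min with biotin-H3(1-18)K9me3 peptide (50 nM) in PBS pH 7.4, 0.01% Tween-20. Compound added for 30 min at RT, then streptavidin donor/nickel chelate acceptor beads (10 ug/mL) for 30 min.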
BAZ2B inh: BAZ2B (human) inhibition; Potency, µM (titrated, usually from 114 µM), for inactives: at the top dose activity change, negative = inhibition, most hits filed as inhibitors; 360,000 compounds, 4.4% hits; AlphaScreen BAZ2B-H3K14Ac peptide displacement; Q9UIF8; note: % is set by controls: 0 for no effect and ±100 for the full control effect; nearly all actives have a fitted effect of over 60% in size
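BAZ2B (50 nM) with biotin-H3(5-23)K14Ac peptide (50 nM) in PBS pH 7.4, 0.01% Tween-20, preformed 30 min, then compound 30 min at room temperature; top concentration 110uM. AlphaScreen streptavidin donor/nickel chelate acceptor beads (10 ug/mL final), 20 min dark, signal read.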
G9a block: G9a (human) methyltransferase inhibition; Q96KQ7; G9a H3K9 monomethylation, AlphaScreen, 2 h; Potency, µM (series often up to 102 µM), for the others: at the highest dose activity, negative = inhibition, actives largely listed as inhibitors; 350,000 compounds, 8.8% hits; AID 504332; note: % is set by controls: 0 for no effect and ±100 for the full control effect; nearly all actives have a fitted effect of over 75% in size
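Using a bead-based AlphaScreen, monomethylated H3K9 product from 2 h room-temperature reactions (G9a 20 nM, peptide 500 nM, SAM 20 uM) was detected with 0.5 ug/mL rabbit anti-H3K9me1 antibody.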
L3MBTL1 inh: inhibitors of human L3MBTL1; Q9Y468; AlphaScreen L3MBTL1–H3K9me1 peptide binding; Potency, µM (doses to about 57.1 µM), for the others: at the top dose activity, negative = inhibition, actives largely listed as inhibitors; 230,000 compounds, 0.66% hits; AID 485360; note: % is set by controls: 0 for no effect and ±100 for the full control effect; nearly all actives have a fitted effect of over 60% in size
Target sequence (Q9Y468 whole entry, looked up): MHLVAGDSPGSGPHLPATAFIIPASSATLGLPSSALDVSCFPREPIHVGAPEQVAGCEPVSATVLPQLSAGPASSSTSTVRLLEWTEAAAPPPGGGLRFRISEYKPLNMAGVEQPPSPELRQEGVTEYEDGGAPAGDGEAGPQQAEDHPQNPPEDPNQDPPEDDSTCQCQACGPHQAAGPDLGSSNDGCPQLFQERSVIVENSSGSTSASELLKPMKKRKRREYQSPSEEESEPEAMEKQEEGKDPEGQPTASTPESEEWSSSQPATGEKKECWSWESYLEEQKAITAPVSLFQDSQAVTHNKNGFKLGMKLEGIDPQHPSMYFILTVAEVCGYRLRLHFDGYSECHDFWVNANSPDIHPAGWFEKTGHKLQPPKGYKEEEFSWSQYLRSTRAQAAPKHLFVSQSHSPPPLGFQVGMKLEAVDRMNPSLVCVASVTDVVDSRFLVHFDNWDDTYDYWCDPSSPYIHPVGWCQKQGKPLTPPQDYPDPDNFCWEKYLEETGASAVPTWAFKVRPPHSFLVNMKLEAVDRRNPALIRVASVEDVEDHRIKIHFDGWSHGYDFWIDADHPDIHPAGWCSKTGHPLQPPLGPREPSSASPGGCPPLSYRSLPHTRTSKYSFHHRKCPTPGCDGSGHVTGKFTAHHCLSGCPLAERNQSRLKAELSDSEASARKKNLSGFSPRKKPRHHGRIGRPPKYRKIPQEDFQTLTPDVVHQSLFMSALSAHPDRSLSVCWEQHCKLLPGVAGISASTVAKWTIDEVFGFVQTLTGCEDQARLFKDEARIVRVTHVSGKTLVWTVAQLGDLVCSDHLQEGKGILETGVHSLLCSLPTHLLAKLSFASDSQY
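AlphaScreen assay: L3MBTL1 (50 nM final) was preincubated 30 min at room temperature with biotinylated H3(1-15)K9me1 peptide (75 nM final), then 30 min with library compounds; streptavidin donor and nickel chelate acceptor beads (10 ug/mL final) added, 30 min dark.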
JMJD2A Tudor: blocks the human JMJD2A Tudor domain. O75164. 390,000 compounds, 4.4% hits. AlphaScreen JMJD2A-Tudor / H3K4me3 peptide binding. Potency, µM (top dose mostly 114 µM), for inactives: at the highest dose activity change, negative = inhibition, hits mostly inhibitors; note: % is set by controls: 0 for no effect and ±100 for the full control effect; nearly all actives have a fitted effect of over 50% in size
* marks the source's active call; other numbers are inactive results; [ ] = another dose, or the depositor's remark. Calls come from the whole dose curve; as a rule, active = well fitted inhibition curve with a large enough effect; inconclusive = small, poorly fitted or top-dose-only effect; inactive = no such curve, though single readings can be large or run the other way. Potency is the fitted concentration of half-maximal effect.

How did COC(=O)[C@@]1(Cc2ccccc2)[C@H]2c3cc(C(=O)N4CCCC4)n(Cc4ccsc4Br)c3C[C@H]2CN1C(=O)c1ccccc1 do in these assays?
BAZ2B inh: inconclusive; G9a block: inconclusive; L3MBTL1 inh: -0.7%

What do the screens show for `COCCNC(=O)C(OC(=O)c1cc2oc(C)cc2n1C)C(C)C` (stereo unspecified)?
HP1b binding inh: 24.0%; BAZ2B inh: 79.4µM*; G9a block: inconclusive; L3MBTL1 inh: -7.0%; JMJD2A Tudor: -15.0%

Results for COc1ccc2ccccc2c1/C=N/NC(=O)c1cccc([N+](=O)[O-])c1 ?
HP1b binding inh: 33.5%; BAZ2B inh: -1.5%; G9a block: 2.1%; JMJD2A Tudor: 0.0%

Results for Cc1cc(-c2nnc(CCC(=O)N(C)C(C)c3cccs3)o2)no1 (stereo unspecified) ?
HP1b binding inh: 38.0%; BAZ2B inh: -18.8%; G9a block: -8.7%; L3MBTL1 inh: -5.2%; JMJD2A Tudor: -0.7%

How did N#Cc1ccccc1CSCCNC(=O)Cc1c(F)cccc1Cl do in these assays?
HP1b binding inh: 45.5%; BAZ2B inh: 6.7%; G9a block: 16.7%; JMJD2A Tudor: -1.5%

What do the screens show for `COc1ccc(-c2csc3ncnc(N4CCN(C(=O)c5ccco5)CC4)c23)cc1`?
HP1b binding inh: 55.9%; BAZ2B inh: -33.6%; G9a block: 50.1µM*; L3MBTL1 inh: -2.1%; JMJD2A Tudor: -19.3%

What do the screens show for `COc1ccccc1C(=O)NCC(=O)OCC(=O)N(CC(C)C)c1c(N)n(Cc2ccccc2)c(=O)[nH]c1=O`?
HP1b binding inh: 7.1%; BAZ2B inh: 6.3%; G9a block: 56.2µM*; L3MBTL1 inh: -1.0%; JMJD2A Tudor: -8.1%

What do the screens show for `COc1ccc(NC(=O)c2c[nH]n3c(=O)cc(C4CCN(C(=O)OC(C)(C)C)CC4)nc23)cc1Cl`?
HP1b binding inh: 17.0%; BAZ2B inh: inconclusive; G9a block: 44.7µM*; JMJD2A Tudor: -26.7%

Results for COc1cc(OC)c2ccc(=O)oc2c1C(CC(=O)N1CCCC(C)C1)c1ccc2c(c1)OCO2 (stereo unspecified) ?
HP1b binding inh: -10.1%; BAZ2B inh: 50.1µM*; G9a block: 5.5%[12.7 µM]; JMJD2A Tudor: inconclusive

How did CCN(CC)S(=O)(=O)c1ccc2c(c1)nc(SCc1nc3ccsc3c(=O)[nH]1)n2CC do in these assays?
HP1b binding inh: 32.3%; BAZ2B inh: 12.4%; G9a block: 35.5µM*; L3MBTL1 inh: -0.3%; JMJD2A Tudor: -13.2%

What do the screens show for `CC(C)OCCCn1c(SCc2ccccc2Cl)nc2c(sc3ccccc32)c1=O`?
HP1b binding inh: 154.4%; BAZ2B inh: -1.4%; G9a block: -1.3%[59 µM]; JMJD2A Tudor: 4.0%

What do the screens show for `N#Cc1nc(NCC(F)F)c2ncn(-c3cccc(Cl)c3)c2n1`?
JMJD2A Tudor: -3.4%

How did COc1ccc(C2Nc3ccccc3C(=O)N2Cc2ccccc2)cc1COc1ccc(C)cc1 (stereo unspecified) do in these assays?
JMJD2A Tudor: -14.3%

What do the screens show for `CC(C(=O)N(C)Cc1ccccc1)N1CCN(C/C=C/c2ccccc2)CC1` (stereo unspecified)?
HP1b binding inh: inconclusive; BAZ2B inh: 35.5µM*; G9a block: 20µM*; L3MBTL1 inh: -4.2%; JMJD2A Tudor: 1.58µM*

What do the screens show for `O=C(NNC(=S)NC(=O)c1cccnc1)c1ccc(Cl)cc1`?
HP1b binding inh: -17.4%; BAZ2B inh: 9.2%[57.1 µM]; G9a block: 22.4µM*; L3MBTL1 inh: inconclusive; JMJD2A Tudor: inconclusive

What do the screens show for `CCn1c(=O)cc(OCC(=O)N(C)c2cc(Cl)ccc2C)c2ccccc21`?
HP1b binding inh: 11.0%; BAZ2B inh: inconclusive; G9a block: -19.2%[59 µM]; JMJD2A Tudor: -14.1%

How did CCOc1cc(C(=O)Nc2ccc3oc(-c4ccc(F)cc4Cl)nc3c2)cc(OCC)c1OCC do in these assays?
HP1b binding inh: 23.7%; BAZ2B inh: -3.1%; G9a block: 1.8%[59 µM]; JMJD2A Tudor: -8.5%

How did CCN(c1ccc(NC(=O)c2ccc(Cl)nc2)cc1)C(C)C do in these assays?
HP1b binding inh: 29.4%; BAZ2B inh: inconclusive; G9a block: 22.4µM*; L3MBTL1 inh: inconclusive; JMJD2A Tudor: -14.8%

How did COc1cc(OC)c(NC(=O)CSc2nccn2C)cc1Cl do in these assays?
HP1b binding inh: 23.7%; BAZ2B inh: -31.3%; G9a block: 5.0%[59 µM]; JMJD2A Tudor: -11.9%

How did CCOC(=O)c1cc(-c2ccc(F)cc2)n(CCC(=O)NCc2ccc(C)cc2)c1C do in these assays?
HP1b binding inh: -8.0%; BAZ2B inh: -15.0%; G9a block: -35.5%[59 µM]; JMJD2A Tudor: -33.0%

How did CC(=O)Nc1cccc(C(=O)N/N=C/c2c[nH]c3ccccc23)c1 do in these assays?
HP1b binding inh: 37.3%; BAZ2B inh: 5.5%; G9a block: -3.5%; JMJD2A Tudor: 0.0%

How did Cc1c(Cl)cccc1NC(=O)CC(c1ccc(F)cc1)N1Cc2ccccc2C1=O (stereo unspecified) do in these assays?
HP1b binding inh: 15.9%; BAZ2B inh: -31.8%; G9a block: inconclusive; JMJD2A Tudor: 2.8%

Results for Cc1ccc(NC(=O)CN2C(=S)NC(C)(C)CC2C)cc1Cl (stereo unspecified) ?
HP1b binding inh: 11.7%; BAZ2B inh: -21.5%; G9a block: 15.8µM*; L3MBTL1 inh: 10.7%; JMJD2A Tudor: -14.6%

How did O=C(O)Cn1cc(/C=N/NC(=O)c2cc3cc(Br)ccc3o2)c2ccccc21 do in these assays?
HP1b binding inh: 43.0%; BAZ2B inh: 50.1µM*; G9a block: -35.1%; JMJD2A Tudor: 6.9%

Results for COc1ccc(C2=CC(=O)CC(c3ccc(OC)cc3)C2)cc1 (stereo unspecified) ?
HP1b binding inh: 29.4%; BAZ2B inh: -16.5%; G9a block: -2.8%; L3MBTL1 inh: -0.1%; JMJD2A Tudor: -3.4%

How did COC(=O)c1sccc1S(=O)(=O)N1CCN(c2cccc(C)c2)C(C)C1 (stereo unspecified) do in these assays?
HP1b binding inh: -11.2%; BAZ2B inh: -37.5%; G9a block: 1.9%[59 µM]; JMJD2A Tudor: -29.7%

What do the screens show for `O=C(CN1CCN(CC(=O)Nc2ccc(-c3ccccc3)cc2)CC1)Nc1ccc(F)cc1`?
HP1b binding inh: -9.6%; BAZ2B inh: -30.8%; G9a block: 35.5µM*; JMJD2A Tudor: -16.4%

What do the screens show for `Cc1cccc(Nc2nnc(SCC(=O)Nc3cccc(S(=O)(=O)N4CCCCC4)c3)s2)c1`?
HP1b binding inh: -8.4%; BAZ2B inh: -36.6%; G9a block: 3.55µM*; L3MBTL1 inh: -6.3%; JMJD2A Tudor: inconclusive

How did CC(C)(C)S(=O)(=O)c1cnc(-c2ccccn2)nc1N do in these assays?
HP1b binding inh: 17.5%; BAZ2B inh: 79.4µM*; L3MBTL1 inh: -18.8%; JMJD2A Tudor: inconclusive

What do the screens show for `N=C(N)CCCOc1ccccc1-c1ccccc1`?
HP1b binding inh: 38.0%; BAZ2B inh: 1.7%; G9a block: 4.9%[59 µM]; L3MBTL1 inh: 8.4%; JMJD2A Tudor: 2.8%

How did COC(=O)c1ccc(OCCCCN2CC(C)OC(C)C2)cc1 (stereo unspecified) do in these assays?
HP1b binding inh: inconclusive; BAZ2B inh: 79.4µM*; G9a block: 2.82µM*; L3MBTL1 inh: 15.6%; JMJD2A Tudor: 11.2µM*

What do the screens show for `Cc1ccc(NC(=O)c2ccc(-c3ccccc3)s2)cc1`?
HP1b binding inh: 21.6%; BAZ2B inh: -2.5%; G9a block: 3.5%[59 µM]; JMJD2A Tudor: -7.0%

Results for O=C(Nc1ccc(OC(F)(F)F)cc1)C(Cc1ccccc1)NS(=O)(=O)c1cccc2nsnc12 (stereo unspecified) ?
HP1b binding inh: 33.9%; G9a block: inconclusive; JMJD2A Tudor: -12.7%
